Assay results from the supplement of paper PMC10338343.
± gives the standard deviation.
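Also: 1 nM active piRISC with 0.1 nM target library at 33 °C single turnover.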

Each sequence was assayed on MILI (PIWIL2) piRISC loaded with piRNA #1 (26 nt) (assay: pre-steady-state target cleavage rate (min^-1); guide: piRNA #1 5'p-UGAGGUAGUAGGUUGUAUAGUAUCCA; MIWI and MILI are mouse PIWI proteins and EfPiwi is from a freshwater sponge; tags in brackets are library labels; higher = faster piRNA-guided slicing of the target). Conditions: auxiliary factor: 500 nM mouse GTSF1.
In short: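 In HEPES–potassium acetate buffer at 33 °C, […] transcribed, DNA-blocked target RNA library was mixed with 1 nM active affinity-purified piRISC carrying one synthetic guide, with or without 500 nM GTSF1 partner protein, for 0–8 or 0–960 min. Uncleaved targets were sequenced and normalised to depth and to weakly complementary targets; three trials were pooled and k3 was capped at 0.0001 min^-1. The pre-steady-state cleavage rate followed from a burst-and-steady-state fit.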
For GGAGACCUAUGUAUACAACCUAUCUACCUCA, the “pre-steady-state target cleavage rate” value was 0.0415 ± 0.01.
In the case of GGAGACCUAUCUAUACAACCUACUACUCA, the “pre-steady-state target cleavage rate” value is reported as 0.0936 ± 0.013.
For GGAGACCUAUGACUACAACCUACUACCUCA, the “pre-steady-state target cleavage rate” value was 0.00416 ± 0.0019.
In the case of “GGAGACCUAUGAUAUGUUGGUACUACCAGA [g4:g10:cont:t1A]”, the “pre-steady-state target cleavage rate” value is reported as under 0.0001.
With GGAGACCUAUCUAUACAACCUACUUGCUCA the “pre-steady-state target cleavage rate” value was 0.109 ± 0.023.
In the case of GGAGACCUAUGAUUACAACCUAUUACCUCA, the “pre-steady-state target cleavage rate” value is reported as 0.00348 ± 0.0024.
GGAGACCUAACUAUACAACCUACUACCGCA was tested, and the “pre-steady-state target cleavage rate” value was 0.197 ± 0.038.
GGAGUGGAUACUAUACAUCCUAGUACCUCA was tested, and the “pre-steady-state target cleavage rate” value was 0.103 ± 0.019.
In the case of GGAGACCUAUGAUUUCAAGCUACUACCUCA, the “pre-steady-state target cleavage rate” value is reported as 0.00713 ± 0.0026.
With GGAGACCUAUCUAUACUACCUACAACCUCA the “pre-steady-state target cleavage rate” value was 0.0808 ± 0.009.
In the case of GGAGACCAUACAUAACAACCUACUACCUCA, the “pre-steady-state target cleavage rate” value is reported as 0.0246 ± 0.0068.
In the case of GGAGACCUAACUUUACAACCUACUAGCUCA, the “pre-steady-state target cleavage rate” value is reported as 0.0363 ± 0.017.
In the case of GGAGACCUAUGUAUUCAACCUACUAGCUCA, the “pre-steady-state target cleavage rate” value is reported as 0.0092 ± 0.0033.
GGAGACCUUACUAUACAACCUACUAACUCA was tested, and the “pre-steady-state target cleavage rate” value was 0.0948 ± 0.017.
For GGAGACCUAUCAAAACAACCUACUACCUCA, the “pre-steady-state target cleavage rate” value was 0.0082 ± 0.0029.
For GGAGACCUAUGUAUACUACCUACUACCUCA, the “pre-steady-state target cleavage rate” value was 0.0517 ± 0.008.
